Measurements: PubChem BioAssay (Tox21)
Where “and” joins values, the source holds several entries; their conditions need not be identical. Identical values can stand only once. Results filed as inconclusive are left out. A call without a number means that no potency is given here. Where a structure was tested more than once in an assay, its records may differ in their call. Calls of active or inactive are those of the source. The call rests on the fitted dose curve; in most records, active means well fitted inhibition curve with a large enough effect in the repeat runs; inconclusive means weak or mixed curves; inactive means flat fitted curve, though single readings scatter.

molecular target: Luciferin 4-monooxygenase (Photinus pyralis) (UniProt P08659); experiment: qHTS assay to identify small molecule inhibitors of firefly luciferase (AID 1224835); further: nearly all actives have a fitted effect of over 25% in size; settings: purified P. pyralis luciferase, luminescence inhibition; series mostly up to 115 µM
Source text: U.S. Tox21 Program National Center for Advancing Translational Sciences [NCATS] NIH Chemical Genomics Center [NCGC] U.S. Environmental Protection Agency [EPA] National Institutes of Environmental Health Sciences [NIEHS] National Toxicology Program [NTP] U.S. Food and Drug Administration [FDA] Tox21 Assay Overview: Firefly (Photinus pyralis) luciferase is one of the most commonly used transcriptional reporters. Firefly luciferase reporter-gene assays are generally considered one of the most sensitive assay types (Wood, 1995; Wood, 1998). However, it was initially observed, in 1991, by Thompson et al., that compounds that resemble the substrates of firefly luciferase (FLuc) can act as competitive inhibitors of the enzyme, and that these compounds, upon interaction with luciferase in the cell, can actually stabilize the protein and increase its half-life. Previous profiling work by other groups to determine the prevalence of compounds that affect FLuc enzymatic activity (PubChem AID 411) identified that ~3% of the MLSMR library (then at ~72K) inhibited FLuc. […] Thus the Tox21 10K library is profiled for activity against FLuc using a biochemical assay of purified FLuc and KM concentrations of FLuc substrates (D-luciferin and ATP).
These assay plates were then treated with 23nL of compound or DMSO using a Kalypsys pin tool, which allows for delivery of a 6-point interplate titration of each compound to the assay plate (quantitative HTS.) 1 uL of firefly luciferase mix (containing 50 mM Tris acetate, pH 7.6, 0.04 uM P. pyralis luciferase, 0.01% Tween, 0.05% BSA and dH2O) was then delivered by FRD to each well. Luciferase activity was then measured using a ViewLux CCD imager.

Sequence of Luciferin 4-monooxygenase (Photinus pyralis) (P08659 whole entry, looked up): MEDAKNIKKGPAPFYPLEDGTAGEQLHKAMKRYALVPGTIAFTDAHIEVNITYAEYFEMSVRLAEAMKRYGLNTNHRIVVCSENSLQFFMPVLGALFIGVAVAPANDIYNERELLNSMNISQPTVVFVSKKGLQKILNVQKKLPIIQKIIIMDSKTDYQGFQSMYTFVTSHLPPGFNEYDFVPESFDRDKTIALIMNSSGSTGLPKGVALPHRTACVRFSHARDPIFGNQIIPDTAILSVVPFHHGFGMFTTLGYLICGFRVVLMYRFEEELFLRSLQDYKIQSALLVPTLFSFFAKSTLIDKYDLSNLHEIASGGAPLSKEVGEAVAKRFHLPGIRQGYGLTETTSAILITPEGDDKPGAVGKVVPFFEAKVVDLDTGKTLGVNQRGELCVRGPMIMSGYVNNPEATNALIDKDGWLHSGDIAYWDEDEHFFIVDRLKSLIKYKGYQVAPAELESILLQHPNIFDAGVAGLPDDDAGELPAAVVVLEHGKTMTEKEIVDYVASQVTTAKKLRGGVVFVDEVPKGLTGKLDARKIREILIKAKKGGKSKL

SMILES | Potency
CN(C)CCOC(C)(c1ccccc1)c1ccccn1 (stereo not given) | inactive
Cc1cc(=O)oc2cc(O)ccc12 | inactive
Cc1ncc([N+](=O)[O-])n1C | inactive
COc1cccc(O)c1O | inactive
NC(CO)(CO)CO | inactive
CCOC(N)=O | inactive
C=C(C)C(=O)OCC(C)O (stereo not given) | inactive
CN(C)C(=O)Nc1ccc(Cl)c(Cl)c1 | inactive
CC(C)C(=O)Nc1ccc([N+](=O)[O-])c(C(F)(F)F)c1 | inactive
CN(C)C(=S)SC(=S)N(C)C | 25.8 µM (active) and 11.2 µM (active) and 12.3 µM (active)
COc1ccc2cc(S(=O)(=O)N[C@H](CC(=O)N[C@H](Cc3ccc(CN4[C@H](C)CCC[C@@H]4C)cc3)C(=O)N(C)C(C)C)c3ccc4c(c3)OCO4)ccc2c1 | inactive
O=C1c2c(O)cccc2Cc2cccc(O)c21 | inactive
CCCCCCCC(=O)OCC(COC(=O)CCCCCCC)OC(=O)CCCCCCC | inactive
NC1CCCCC1 | inactive
CC1(C)O[C@@H]2C[C@H]3[C@@H]4CCC5=CC(=O)C=C[C@]5(C)[C@@]4(F)[C@@H](O)C[C@]3(C)[C@]2(C(=O)CO)O1 | inactive
CN1CCc2cccc3c2[C@H]1Cc1ccc(O)c(O)c1-3 | inactive
O=C1NC(=O)C(c2ccccc2)(c2ccccc2)N1 | inactive
CN(N=O)C(=O)N[C@@H]1[C@@H](O)[C@H](O)[C@@H](CO)O[C@@H]1O | inactive
CCCCCCc1ccc(O)cc1O | inactive
CC12CCC(CC1)C(C)(C)O2 | inactive

SMILES | Potency
CCN(CC)C(=O)c1cccc(C)c1 | inactive
CCCc1cc(=O)[nH]c(=S)[nH]1 | inactive
CCc1nc(N)nc(N)c1-c1ccc(Cl)cc1 | inactive
COc1ccc2c(c1)c(CC(=O)O)c(C)n2C(=O)c1ccc(Cl)cc1 | inactive
CCOc1ccc(NC(C)=O)cc1 | inactive
Cc1cc(C)nc(NS(=O)(=O)c2ccc(N)cc2)n1 | inactive
O=c1[nH]cc(F)c(=O)[nH]1 | 41.5 µM (active) and inactive
O=S1(=O)OC(c2ccc(O)cc2)(c2ccc(O)cc2)c2ccccc21 | 31.7 µM (active) and 17.8 µM (active) and 12.3 µM (active)
Cc1cccc(C)c1 | inactive
CCCCCCCCCCCCCCCC[N+](C)(C)Cc1ccccc1 | inactive
CN(C)CCOC(c1ccccc1)c1ccccc1 | inactive
Nc1c(N=Nc2ccc(-c3ccc(N=Nc4cc(S(=O)(=O)O)c5ccccc5c4N)cc3)cc2)cc(S(=O)(=O)O)c2ccccc12 | 39.9 µM (active)
O=CC(=O)c1ccccc1 | inactive
COc1ccc(C(Cl)=C(c2ccc(OC)cc2)c2ccc(OC)cc2)cc1 | inactive
Nc1ccc(O)c([N+](=O)[O-])c1 | 79.6 µM (active)
C1=CC2C3C=CC(C3)C2C1 (stereo not given) | inactive
CCCCC1(COC(=O)CCC(=O)O)C(=O)N(c2ccccc2)N(c2ccccc2)C1=O | inactive
OC[C@H]1O[C@H](O[C@]2(CCl)O[C@H](CCl)[C@@H](O)[C@@H]2O)[C@H](O)[C@@H](O)[C@H]1Cl | inactive
F[B-](F)(F)F | inactive
CCCCC(CC)C(=O)O (stereo not given) | inactive
